The text below walks through data of article PMC11062922 (Nature Chemical Biology, 2023).

SMILES strings stand for the structures. Where two headings read alike, the source gives them in different places.

Holding throughout (set-up): species or system human, MV4-11 + K-562 + COLO205 + SK-N-BE2 + OVCAR-8
One test has as its system ADRBK1. The note with it: read-out: apparent Kd, compound concentrations: 100 nM and 1000 nM (sheet 'Samples'), n = 1.
The next test relates to AKT1. Particulars: read-out: apparent Kd, compound concentrations: 100 nM and 1000 nM (sheet 'Samples'), n = 1.
A further test relates to AKT2. Particulars: read-out: apparent Kd, compound concentrations: 100 nM and 1000 nM (sheet 'Samples'), n = 1.
The next test concerns AKT3. Particulars: read-out: apparent Kd; compound concentrations: 100 nM and 1000 nM (sheet 'Samples'), CATDS: 0.12570475509553999; n = 1.
The test system of another test is CDK6. The note with it: read-out: apparent Kd, compound concentrations: 100 nM and 1000 nM (sheet 'Samples'), n = 1.
The next test deals with ILK. The note with it: read-out: apparent Kd; compound concentrations: 100 nM and 1000 nM (sheet 'Samples'), CATDS: 0.12734816485016201; n = 1.
A further test has as its system MAP2K2. Particulars: read-out: apparent Kd, compound concentrations: 100 nM and 1000 nM (sheet 'Samples'), n = 1.
A further test deals with RIOK2. The note with it: read-out: apparent Kd, compound concentrations: 100 nM and 1000 nM (sheet 'Samples'), n = 1.
The test system of the next test is ADK. Particulars: read-out: apparent Kd, n = 1.
A further test relates to CLK1. Particulars: read-out: apparent Kd; compound concentrations: 100 nM and 1000 nM (sheet 'Samples'), CATDS: 5.4208995397741003E-2; n = 1.
A further test has as its system DYRK1A. The note with it: read-out: apparent Kd; compound concentrations: 100 nM and 1000 nM (sheet 'Samples'), CATDS: 5.0124883186775999E-2; n = 1.
Another test relates to GSK3A. The note with it: read-out: apparent Kd; compound concentrations: 100 nM and 1000 nM (sheet 'Samples'), CATDS: 9.7790905070532702E-2; n = 1.
The next test deals with GSK3B. The note with it: read-out: apparent Kd; compound concentrations: 100 nM and 1000 nM (sheet 'Samples'), CATDS: 0.116009702502103; n = 1.
The subject of the next test is ICK. The note with it: read-out: apparent Kd; compound concentrations: 100 nM and 1000 nM (sheet 'Samples'), CATDS: 5.3965454645481803E-2; n = 1.
The test system of the next test is NQO2. Particulars: read-out: apparent Kd; compound concentrations: 100 nM and 1000 nM (sheet 'Samples'), CATDS: 5.4334591839862598E-2; n = 1.
For another test, the system named is PRKCA. Particulars: read-out: apparent Kd; compound concentrations: 100 nM and 1000 nM (sheet 'Samples'), CATDS: 0.15913397901311099; n = 1.
The next test concerns PRKCB. The note with it: read-out: apparent Kd; compound concentrations: 100 nM and 1000 nM (sheet 'Samples'), CATDS: 9.8351239927142994E-2; n = 1.
The test system of the next test is PRKCD. Particulars: read-out: apparent Kd; compound concentrations: 100 nM and 1000 nM (sheet 'Samples'), CATDS: 0.131457549494816; n = 1.
The subject of the next test is PRKCQ. The note with it: read-out: apparent Kd; compound concentrations: 100 nM and 1000 nM (sheet 'Samples'), CATDS: 0.25317838429330802; n = 1.
The test system of another test is RPS6KA6. Particulars: read-out: apparent Kd; compound concentrations: 100 nM and 1000 nM (sheet 'Samples'), CATDS: 0.14606611193567601; n = 1.
For a further test, the system named is RPS6KB1. The note with it: read-out: apparent Kd; compound concentrations: 100 nM and 1000 nM (sheet 'Samples'), CATDS: 4.9333736806527098E-2; n = 1.
The next test concerns FLT3. Particulars: read-out: apparent Kd; compound concentrations: 100 nM and 1000 nM (sheet 'Samples'), CATDS: 6.2638012545430999E-2; n = 1.
A further test has as its system HSP90B1. Particulars: read-out: apparent Kd; compound concentrations: 100 nM and 1000 nM (sheet 'Samples'), CATDS: 7.7391071706101697E-2; n = 1.
For the next test, the system named is IARS. Particulars: read-out: apparent Kd; compound concentrations: 100 nM and 1000 nM (sheet 'Samples'), CATDS: 5.4756501565327097E-2; n = 1.
The subject of the next test is MAP2K1. The note with it: read-out: apparent Kd; compound concentrations: 100 nM and 1000 nM (sheet 'Samples'), CATDS: 5.5357684673120397E-2; n = 1.
The test system of the next test is MAPK14. The note with it: read-out: apparent Kd; compound concentrations: 100 nM and 1000 nM (sheet 'Samples'), CATDS: 6.9601617206552405E-2; n = 1.
Another test concerns MAPKAPK2. The note with it: read-out: apparent Kd; compound concentrations: 100 nM and 1000 nM (sheet 'Samples'), CATDS: 5.3693102707434E-2; n = 1.
The next test has as its system MDN1. Particulars: read-out: apparent Kd; compound concentrations: 100 nM and 1000 nM (sheet 'Samples'), CATDS: 0.23126444967608101; n = 1.
A further test deals with NNT. Particulars: read-out: apparent Kd; compound concentrations: 100 nM and 1000 nM (sheet 'Samples'), CATDS: 4.6645770981233098E-2; n = 1.
The test system of another test is NQO1. Particulars: read-out: apparent Kd; compound concentrations: 100 nM and 1000 nM (sheet 'Samples'), CATDS: 6.3403997272240303E-2; n = 1.
For another test, the system named is PYGL. The note with it: read-out: apparent Kd; compound concentrations: 100 nM and 1000 nM (sheet 'Samples'), CATDS: 4.60061770009558E-2; n = 1.
For another test, the system named is VDAC3. Particulars: read-out: apparent Kd; compound concentrations: 100 nM and 1000 nM (sheet 'Samples'), CATDS: 5.6878291770418803E-2; n = 1.

Turning to `Cl.Nc1n[nH]c2cc(-c3ccccn3)ccc12` [GSK2189892A], the potency estimated from few doses is 1470 nM in the test with ADRBK1 (CATDS: 0.135716479442168); 1730 nM in the test with AKT1 (CATDS: 0.124475037217828); 1740 nM in the test on AKT2 (CATDS: 0.124185471208428); 1700 nM with AKT3; 1880 nM with CDK6 (CATDS: 0.119736809743275); 1660 nM in the test with ILK. For the same compound, the potency estimated from few doses with MAP2K2 (CATDS: 0.12469214085712101) is 1730 nM; in the test on RIOK2 (CATDS: 0.119525040636944), 1880 nM.
`Cn1cc(C2=C(c3cn(CCCNC(=N)N)c4ccccc34)C(=O)NC2=O)c2ccccc21` [RO0318352-000]: the potency estimated from few doses in the test with ADK (compound concentrations: 100 nM and 1000 nM (sheet 'Samples'), CATDS: 5.0768617440539301E-2) is 1420 nM; in the test with CLK1, 1010 nM; in the test with DYRK1A, 1530 nM; in the test with GSK3A, 125 nM; in the test with GSK3B, 83.7 nM; with ICK, 1040 nM. The potency estimated from few doses was 1000 nM with NQO2; 45.1 nM with PRKCA; 124 nM in the test with PRKCB; 64.4 nM with PRKCD; 21.7 nM in the test with PRKCQ; 52.6 nM in the test with RPS6KA6. For the same compound, in the test on RPS6KB1, the potency estimated from few doses was 1670 nM.
For `CC(=O)N[C@@H](Cc1ccc(OP(=O)(O)O)cc1)C(=O)N[C@H]1CCC(=O)N2CCC[C@@H](C(=O)NCc3ccc(O)cc3)N2C1=O` [RO0324381-000], the potency estimated from few doses in the test with ADK (compound concentrations:100 nM and 1000 nM (sheet 'Samples')) is 1270 nM.
`Cc1ccc(NC(=O)Nc2cc(C(C)(C)C)nn2-c2ccccc2)cc1` [GSK1014915A]: the potency estimated from few doses in the test with ADRBK1 (CATDS: 5.8321770731493798E-2) was 1290 nM; with AKT1 (CATDS: 4.8230371724731401E-2), 2030 nM; in the test with AKT2 (CATDS: 6.0440208262816403E-2), 1190 nM; with CDK6 (CATDS: 5.1522031717759098E-2) it was 1710 nM; in the test with FLT3, 1110 nM; in the test with HSP90B1 it was 749 nM. Besides, the potency estimated from few doses in the test on IARS is 1480 nM; with MAP2K1, 1440 nM; in the test on MAP2K2 (CATDS: 6.2527819701534898E-2) it was 1110 nM; in the test on MAPK14 it was 906 nM; in the test on MAPKAPK2, 1550 nM; in the test on MDN1, 156 nM. The potency estimated from few doses with NNT was 2220 nM; in the test with NQO1 it was 1080 nM; in the test with PYGL it was 2310 nM; with RIOK2 (CATDS: 4.9711958169324999E-2), 1870 nM; in the test with VDAC3, 1360 nM.
